Inconclusive results are not listed. The source made the active and inactive calls. How the source made its calls, unless noted: active means hit-call score of the fitted dose curve at least 0.9, where 1 is the maximum; inactive means score below 0.9.
Molecular target: human Retinoid X Receptor beta (RXRb), RXRB (gene 6257) (UniProt P28702)
Test: ATG_RXRb_TRANS: Attagene TRANS-FACTORIAL HepG2 Assay for human Retinoid X Receptor beta (RXRb) (AID 2283013; active means hit-call score of the fitted dose curve at least 0.9, where 1 is the maximum)
Conditions: not given
Outline: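 Multiplexed TRANS reporter assay in HepG2; 24 h dosing; reporter mRNA by RT-PCR/CE fluorescence; gain-of-signal relative to DMSO.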

Sequence of E-selectin (Homo sapiens) (P16581 whole entry, looked up): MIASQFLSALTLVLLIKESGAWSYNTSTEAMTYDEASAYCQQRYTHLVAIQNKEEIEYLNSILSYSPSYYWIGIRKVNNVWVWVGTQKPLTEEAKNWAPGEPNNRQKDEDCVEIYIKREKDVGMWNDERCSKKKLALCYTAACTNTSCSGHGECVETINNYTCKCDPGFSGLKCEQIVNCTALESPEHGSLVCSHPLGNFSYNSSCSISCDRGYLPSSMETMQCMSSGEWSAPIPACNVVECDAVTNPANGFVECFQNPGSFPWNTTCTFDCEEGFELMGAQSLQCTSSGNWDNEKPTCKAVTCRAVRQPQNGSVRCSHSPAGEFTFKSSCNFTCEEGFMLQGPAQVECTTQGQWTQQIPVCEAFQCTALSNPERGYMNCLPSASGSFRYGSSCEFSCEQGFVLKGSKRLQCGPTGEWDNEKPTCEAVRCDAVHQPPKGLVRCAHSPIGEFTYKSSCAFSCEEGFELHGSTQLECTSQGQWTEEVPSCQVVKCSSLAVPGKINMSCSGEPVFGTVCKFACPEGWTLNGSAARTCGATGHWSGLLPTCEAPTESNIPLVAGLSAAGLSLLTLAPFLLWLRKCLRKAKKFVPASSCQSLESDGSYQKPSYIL
Sequence of human Retinoid X Receptor beta (RXRb), RXRB (gene 6257) (P28702 whole entry, looked up): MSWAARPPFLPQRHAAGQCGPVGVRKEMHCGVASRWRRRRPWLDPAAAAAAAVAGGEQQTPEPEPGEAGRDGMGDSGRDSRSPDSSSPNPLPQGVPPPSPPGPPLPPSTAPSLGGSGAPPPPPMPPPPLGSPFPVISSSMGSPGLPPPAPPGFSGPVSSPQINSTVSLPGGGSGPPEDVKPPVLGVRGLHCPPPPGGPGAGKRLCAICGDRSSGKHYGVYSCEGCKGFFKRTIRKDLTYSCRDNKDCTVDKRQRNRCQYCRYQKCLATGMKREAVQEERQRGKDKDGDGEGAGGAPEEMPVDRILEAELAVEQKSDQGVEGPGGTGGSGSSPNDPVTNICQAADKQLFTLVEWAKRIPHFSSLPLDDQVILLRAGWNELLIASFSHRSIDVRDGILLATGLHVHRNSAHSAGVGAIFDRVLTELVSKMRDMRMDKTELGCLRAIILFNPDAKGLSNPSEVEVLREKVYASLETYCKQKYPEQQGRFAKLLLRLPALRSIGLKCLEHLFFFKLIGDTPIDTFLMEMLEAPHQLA

Q: With Cc1cccc(C)c1O as the compound, how does the outcome read?
A: The outcome was “inactive”.

Q: How did the outcome turn out when CCCCCCOCCO was run?
A: Its outcome is “inactive”.

Q: Which outcome does the source give for C1CCC(SSC2CCCCC2)CC1 here?
A: The outcome was “inactive”.

Q: How did the outcome turn out when CNC(=O)[C@H]1O[C@@H](n2cnc3c(NCc4cc(Cl)ccc4OCc4cc(C)no4)ncnc32)[C@H](O)[C@@H]1N was run?
A: The outcome was “inactive”.

Q: Which AC50 does the source give for Cc1cccc([N+](=O)[O-])c1C here?
A: Its AC50 is 53.4 µM (active).

Q: For CCCCCCCC=O, which outcome is on record?
A: Its outcome is “inactive”.

Q: CNCc1cc(F)ccc1Oc1ccc(Cl)c(Cl)c1 was tested. Which outcome did it give?
A: Its outcome is “inactive”.

Q: Which AC50 does the source give for COc1cccc2c1C(=O)c1c(O)c3c(c(O)c1C2=O)C[C@@](O)(C(=O)CO)C[C@@H]3O[C@H]1C[C@H](N)[C@H](O)[C@H](C)O1 here?
A: Its AC50 is 0.0616 µM (active).

Q: Cc1ccc(C(C)C)c(O)c1 was tested. Which AC50 did it give?
A: Its AC50 is 40.6 µM (active).

Q: For Cc1oc(-c2ccccc2)nc1CCOc1cccc2c1ccn2CCC(=O)O, which AC50 is on record?
A: Its AC50 is 8.2 µM (active).

Q: For CCOC(=O)C(C)(C)Oc1ccc(Cl)cc1, which outcome is on record?
A: Its outcome is “inactive”.

Q: With Cc1ccc(N(C)C)cc1 as the compound, how does the outcome read?
A: Its outcome is “inactive”.

Q: Cc1cc(NC(=O)C(=O)O)cc(C)c1Oc1ccc(O)c2c1CCC2 was tested. Which outcome did it give?
A: Its outcome is “inactive”.

Q: Which outcome does the source give for Nc1ccc2c(c1)C(=O)c1ccccc1C2=O here?
A: The outcome was “inactive”.

Q: For Cc1ccc2ncccc2c1, which outcome is on record?
A: The outcome was “inactive”.

Q: Which outcome does the source give for CCCCN(CCCC)CCCC here?
A: Its outcome is “inactive”.

Q: With CCCCCCCCCCCCCO as the compound, how does the AC50 read?
A: Its AC50 is 58.9 µM (active).

Q: NS(=O)(=O)c1cc2c(cc1Cl)NCNS2(=O)=O was tested. Which outcome did it give?
A: Its outcome is “inactive”.

Molecular target: human Thyroid Receptor alpha (THRa1), THRA (gene 7067) (UniProt P10827)
Test: ATG_THRa1_TRANS: Attagene TRANS-FACTORIAL HepG2 Assay for human Thyroid Receptor alpha (THRa1) (AID 2283014; active means hit-call score of the fitted dose curve at least 0.9, where 1 is the maximum)
Conditions: not given
Outline: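 HepG2 cells transiently transfected with multiplexed GAL4-UAS reporter units for exogenous chimeric THRa1-Gal4; reporter mRNA measured 24 h after dosing by RT-PCR, 6-FAM labelling, HpaI digestion and capillary electrophoresis. Gain-of-signal fitted versus DMSO baseline.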

Sequence of human Thyroid Receptor alpha (THRa1), THRA (gene 7067) (P10827 whole entry, looked up): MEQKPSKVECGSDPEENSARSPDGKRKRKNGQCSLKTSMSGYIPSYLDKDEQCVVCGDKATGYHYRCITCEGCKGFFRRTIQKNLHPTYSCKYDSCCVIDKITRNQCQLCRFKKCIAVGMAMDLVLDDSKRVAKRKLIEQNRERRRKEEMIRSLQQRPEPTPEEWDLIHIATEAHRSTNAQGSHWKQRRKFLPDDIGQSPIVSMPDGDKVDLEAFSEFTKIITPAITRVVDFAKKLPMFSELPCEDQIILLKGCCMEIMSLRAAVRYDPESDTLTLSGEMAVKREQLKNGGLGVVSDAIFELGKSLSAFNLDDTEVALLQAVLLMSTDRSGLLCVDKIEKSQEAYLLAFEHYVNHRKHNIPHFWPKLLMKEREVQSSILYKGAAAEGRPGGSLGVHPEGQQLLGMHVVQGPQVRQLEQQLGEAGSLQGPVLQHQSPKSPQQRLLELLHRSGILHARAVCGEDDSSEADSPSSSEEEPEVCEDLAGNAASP

Q: With Cc1cccc(C)c1O as the compound, how does the outcome read?
A: Its outcome is “inactive”.

Q: Which outcome does the source give for CCCCCCOCCO here?
A: Its outcome is “inactive”.

Q: With O=[N+]([O-])C(CO)(CO)CO as the compound, how does the outcome read?
A: The outcome was “inactive”.

Q: For C1CCC(SSC2CCCCC2)CC1, which outcome is on record?
A: Its outcome is “inactive”.

Q: How did the outcome turn out when Cc1cccc([N+](=O)[O-])c1C was run?
A: Its outcome is “inactive”.

Q: Which outcome does the source give for CNCc1cc(F)ccc1Oc1ccc(Cl)c(Cl)c1 here?
A: The outcome was “inactive”.

Q: COCCOCCOC was tested. Which outcome did it give?
A: Its outcome is “inactive”.

Q: With C[C@]12C=CC(=O)C=C1CC[C@@H]1[C@@H]2C(=O)C[C@@]2(C)[C@H]1CC[C@]2(O)C(=O)CO as the compound, how does the outcome read?
A: Its outcome is “inactive”.

Q: How did the AC50 turn out when COc1cccc2c1C(=O)c1c(O)c3c(c(O)c1C2=O)C[C@@](O)(C(=O)CO)C[C@@H]3O[C@H]1C[C@H](N)[C@H](O)[C@H](C)O1 was run?
A: Its AC50 is 32.9 µM (active).

Q: Cc1ccc(C(C)C)c(O)c1 was tested. Which outcome did it give?
A: Its outcome is “inactive”.

Q: For Cc1ccc(N(C)C)cc1, which outcome is on record?
A: Its outcome is “inactive”.

Q: With CC(C)c1ccc(C(=O)N=C(N)N)cc1S(C)(=O)=O as the compound, how does the outcome read?
A: Its outcome is “inactive”.

Q: Cc1cc(NC(=O)C(=O)O)cc(C)c1Oc1ccc(O)c2c1CCC2 was tested. Which AC50 did it give?
A: Its AC50 is 0.00869 µM (active).

Q: Nc1ccc2c(c1)C(=O)c1ccccc1C2=O was tested. Which outcome did it give?
A: The outcome was “inactive”.

Q: COc1ccc(C)cc1N was tested. Which outcome did it give?
A: Its outcome is “inactive”.

Read-out: E-selectin (Homo sapiens) (UniProt P16581)
Test: BSK_3C_Eselectin: BioMAP Diversity Plus: 3C Assay for Eselectin Biomarker Activity (AID 2283015);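 on outcome: cell surface E-selectin protein quantified by ELISA 24 h after dosing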
Conditions: primary human endothelial cells (HUVEC); actives raise or lower the signal
Outline: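 Primary human umbilical vein endothelial cells (3C system) were dosed with chemical and cell-surface E-selectin measured by ELISA 24 h later. Bidirectional curve fitting used DMSO as negative control and baseline.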

Q: For CCCCCCOCCO, which outcome is on record?
A: The outcome was “inactive”.

Q: How did the outcome turn out when Cc1cccc([N+](=O)[O-])c1C was run?
A: The outcome was “inactive”.

Q: How did the outcome turn out when Nc1ccc(S(=O)(=O)c2ccc(N)cc2)cc1 was run?
A: Its outcome is “inactive”.

Q: How did the outcome turn out when C[C@]12C=CC(=O)C=C1CC[C@@H]1[C@@H]2C(=O)C[C@@]2(C)[C@H]1CC[C@]2(O)C(=O)CO was run?
A: Its outcome is “inactive”.

Q: For Cc1ccc(N(C)C)cc1, which outcome is on record?
A: The outcome was “inactive”.

Q: CC(C)c1ccc(C(=O)N=C(N)N)cc1S(C)(=O)=O was tested. Which outcome did it give?
A: Its outcome is “inactive”.

Q: Which outcome does the source give for Cc1cc(NC(=O)C(=O)O)cc(C)c1Oc1ccc(O)c2c1CCC2 here?
A: The outcome was “inactive”.

Q: Cc1ccc2ncccc2c1 was tested. Which outcome did it give?
A: Its outcome is “inactive”.

Q: For CCCCCCCCCCCCCO, which AC50 is on record?
A: Its AC50 is 37.8 µM (active).

Q: How did the outcome turn out when COc1ccc(C)cc1N was run?
A: The outcome was “inactive”.

Q: For COc1cc(S(=O)(=O)O)c(C)cc1N=Nc1c(O)ccc2cc(S(=O)(=O)O)ccc12, which outcome is on record?
A: Its outcome is “inactive”.

Read-out: Interleukin-1 alpha (IL1a), IL1A (gene 3552)
Test: BSK_BE3C_IL1a: BioMAP Diversity Plus: BE3C Assay for Interleukin-1 alpha (IL1a) Biomarker Activity (AID 2283016)
Conditions: primary human bronchial epithelial cells; actives raise or lower the signal
Outline: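 Cultures of primary human bronchial epithelial cells receive test chemical. After 24 h, IL-1a is quantified by ELISA, while parallel wells are fixed in TCA and SRB-stained for total protein. Changes in either direction are fitted relative to DMSO.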

Q: With Cc1cccc(C)c1O as the compound, how does the outcome read?
A: The outcome was “inactive”.

Q: For CCCCCCOCCO, which outcome is on record?
A: Its outcome is “inactive”.

Q: For O=[N+]([O-])C(CO)(CO)CO, which outcome is on record?
A: The outcome was “inactive”.

Q: How did the outcome turn out when C1CCC(SSC2CCCCC2)CC1 was run?
A: The outcome was “inactive”.

Q: How did the outcome turn out when CNC(=O)[C@H]1O[C@@H](n2cnc3c(NCc4cc(Cl)ccc4OCc4cc(C)no4)ncnc32)[C@H](O)[C@@H]1N was run?
A: The outcome was “inactive”.

Q: With Cc1cccc([N+](=O)[O-])c1C as the compound, how does the outcome read?
A: Its outcome is “inactive”.

Q: CCCCCCCC=O was tested. Which outcome did it give?
A: Its outcome is “inactive”.

Q: For CNCc1cc(F)ccc1Oc1ccc(Cl)c(Cl)c1, which outcome is on record?
A: Its outcome is “inactive”.

Q: How did the outcome turn out when COCCOCCOC was run?
A: Its outcome is “inactive”.

Q: Nc1ccc(S(=O)(=O)c2ccc(N)cc2)cc1 was tested. Which outcome did it give?
A: The outcome was “inactive”.

Q: With C[C@]12C=CC(=O)C=C1CC[C@@H]1[C@@H]2C(=O)C[C@@]2(C)[C@H]1CC[C@]2(O)C(=O)CO as the compound, how does the outcome read?
A: Its outcome is “inactive”.

Q: For Cc1ccc(C(C)C)c(O)c1, which outcome is on record?
A: Its outcome is “inactive”.

Q: Which outcome does the source give for O=C(O)Cc1ccccc1Nc1c(Cl)cccc1Cl here?
A: Its outcome is “inactive”.

Q: Which outcome does the source give for Cc1oc(-c2ccccc2)nc1CCOc1cccc2c1ccn2CCC(=O)O here?
A: Its outcome is “inactive”.

Q: CC=Cc1ccc(O)c(OC)c1 was tested. Which outcome did it give?
A: The outcome was “inactive”.

Q: CCOC(=O)C(C)(C)Oc1ccc(Cl)cc1 was tested. Which outcome did it give?
A: The outcome was “inactive”.

Q: For Cc1ccc(N(C)C)cc1, which outcome is on record?
A: Its outcome is “inactive”.

Q: For CC(C)c1ccc(C(=O)N=C(N)N)cc1S(C)(=O)=O, which outcome is on record?
A: Its outcome is “inactive”.

Q: Cc1cc(NC(=O)C(=O)O)cc(C)c1Oc1ccc(O)c2c1CCC2 was tested. Which outcome did it give?
A: Its outcome is “inactive”.

Q: Nc1ccc2c(c1)C(=O)c1ccccc1C2=O was tested. Which outcome did it give?
A: The outcome was “inactive”.

Q: Which outcome does the source give for Cc1ccc2ncccc2c1 here?
A: The outcome was “inactive”.

Q: With CCCCCCCCCCCCCCCCCC(=O)O as the compound, how does the outcome read?
A: The outcome was “inactive”.

Q: Which outcome does the source give for CCCCN(CCCC)CCCC here?
A: Its outcome is “inactive”.

Q: Which outcome does the source give for CCCCCCCCCCCCCO here?
A: The outcome was “inactive”.

Q: How did the outcome turn out when CC1(C)CC(N=C=O)CC(C)(CN=C=O)C1 (configuration not stated) was run?
A: The outcome was “inactive”.

Q: NS(=O)(=O)c1cc2c(cc1Cl)NCNS2(=O)=O was tested. Which outcome did it give?
A: The outcome was “inactive”.

Q: With COc1ccc(C)cc1N as the compound, how does the outcome read?
A: Its outcome is “inactive”.

Q: Which outcome does the source give for COc1cc(S(=O)(=O)O)c(C)cc1N=Nc1c(O)ccc2cc(S(=O)(=O)O)ccc12 here?
A: The outcome was “inactive”.

Source: PubChem BioAssay (EPA / NIEHS)
